Screening data (PubChem BioAssay)
N-glyco inh – increase of ERlucT glycosylation luciferase signal, primary screen, N-linked glycosylation inhibitor project, D54 ERlucT cells, luminescence, set 2 | reporter increase, % at 12.5 µM | AID 588692, 2011 | D54 ERlucT glycosylation luciferase reporter, 24 h; percent of 100 nM tunicamycin response | 360,000 compounds, 0.23% hits;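 active means mean luciferase reporter signal, scaled so untreated is 0 and the glycosylation-blocking control 100, at or above a set limit in every replicate; inconclusive means mean reaches the limit but not every replicate does; inactive means mean below the limit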;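 further: luciferase carries N-glycosylation sites so blocking glycosylation raises the light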
PvdQ acylase – P. aeruginosa PvdQ acylase inhibitors, primary screen, biochemical, fluorescence, plate reader and imaging, single point | purified PvdQ acylase | inhibition, % at 10 µM | 340,000 compounds, 0.063% hits; in the data active means inhibition above about 30%, passing the limit was not always enough; inconclusive means no clear call, values can overlap the other calls
Wnt act – Wnt/beta-catenin pathway activators, primary screen, cell-based, plate reader, single point | Wnt/beta-catenin reporter cell assay, activator | activation, % at 9.35 µM | 300,000 compounds, 1.2% hits | AID 743398, 2014; in the data active means activation above about 30%, passing the limit was not always enough; inconclusive means no clear call, values can overlap the other calls
Vif imaging – HIV Vif self-association inhibitors, primary screen, imaging, HEK293T, single point; HEK293T cells, Vif self-association by quenched fluorescence, 24 h; inhibition, % at 7.49 µM; 340,000 compounds, 0.35% hits; in the data active means inhibition above about 50%, passing the limit was not always enough; inconclusive means no clear call, values can overlap the other calls; inactive means below about 31%
esBAF inh – Bmi1 luciferase reporter increase in mESCs, primary screen, esBAF inhibitor project, mouse ES cells, Bmi1 luciferase knock-in, single point. 24 h; 100% = twice the neutral-well signal. reporter increase, % at 12.5 µM. 350,000 compounds, 2% hits. AID 602393, 2012; in the data active means activation above about 40%; inconclusive means no clear call, values can overlap the other calls;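 further: a rise in the Bmi1 reporter signal indicates esBAF inhibition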
MITF act – activators of MITF-driven TRPM1 promoter reporter, primary screen, cell-based, SK-MEL-5, luciferase, single point; SK-MEL-5 TRPM1-promoter luciferase, 24 h; % of positive control, neutral wells = 0; 300,000 compounds, 0.75% hits; activation, % at 12.5 µM; AID 588334, 2011;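 active means mean activation of at least 80% with every replicate also reaching 80%; inconclusive means mean reaches 80% but some replicate falls short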
A number is an active result; i = inactive; ? = inconclusive; nt = no result given. Only some compounds are listed: those with a hit (about 2.9% of all), similar ones and a draw of the others.

SMILES	N-glyco inh	PvdQ acylase	Wnt act	Vif imaging	esBAF inh	MITF act
COc1ccc(C(=O)CSc2nnc(CNc3ccc(F)cc3)o2)cc1	i	i	i	i	nt	i
CCC(C)NC(=O)C1(O)c2ccccc2NC(=O)N1c1ccc(C)c(C)c1 (stereo not given)	i	i	i	i	i	nt
CCc1noc(C)c1C(=O)N1CCCC(C(=O)c2cc(F)ccc2OC)C1 (stereo not given)	i	i	i	i	i	i
O=C(CCCc1ccccc1)Nc1ccccc1C(F)(F)F	i	i	i	i	72	nt
C[C@H](CO)N1C[C@H](C)[C@@H](CN(C)S(=O)(=O)c2ccccc2)Oc2ccc(NC(=O)C3CC3)cc2CC1=O	nt	nt	nt	nt	i	nt
O=C(Nc1nnc(SCc2ccccc2)s1)C1=COCCO1	i	i	i	i	67	i
CCN(CC)c1ccc(CC(=O)NC(C)Cc2ccccc2)cc1 (stereo not given)	i	i	nt	101.4	i	i
CN(C)/C=C/C(=O)/C=C/c1ccc(Cl)cc1Cl	i	i	?	i	nt	92
OC[C@@H]1CN(Cc2ccccc2)C[C@H](n2cnc3c(NCc4ccc(F)cc4)ncnc32)O1	i	nt	nt	i	46	nt
Brc1ccccc1-c1nnc(CSc2nncn2-c2ccccc2)o1	i	i	35	i	i	i
N/C(=N\OC(=O)CN1C(=O)c2ccccc2C1=O)c1ccc(Cl)cc1	i	i	i	i	nt	i
CCc1nc2ccc(C(=O)NCCc3c[nH]c4ccccc34)cn2c1N(C=O)CCC(C)C	64	nt	i	i	i	nt
COc1ccc(-c2cc(-c3ccccc3O)[nH]n2)cc1OC	i	i	nt	i	87	nt
COc1ccccc1-c1cc(C(=O)NC(C)C)no1	i	i	i	i	52	i
CN(C)CC(=O)Nc1ccc2c(c1)[C@@H]1C[C@H](CC(=O)NCc3ccccc3)O[C@@H](CO)[C@@H]1O2	nt	nt	nt	nt	i	nt
CCc1cc(C(=O)COc2ccc(F)cc2)c(O)cc1O	i	i	42	i	nt	i
CCc1nnc(NC(=O)c2ccncc2)s1	i	i	nt	i	i	i
COc1ccc(C(=O)Nc2nc3c(s2)Cc2cc(OC)ccc2-3)cc1	i	i	nt	i	i	i
CCC(C)NC(=O)c1ccccc1-c1ccccc1C(=O)NC(C)CC (stereo not given)	i	i	i	i	i	i
N/C(=N\OC(=O)COc1ccc(Cl)cc1Cl)c1ccncc1	i	i	i	i	71	i
Cc1ccc(NC(=O)c2ccc3nccnc3c2)c(C)c1	i	i	i	i	i	99
CC(C)(C)S(=O)(=O)c1cnc(-c2ccc(Cl)cc2)nc1N	i	i	39	i	nt	?
CCC(=O)N(C)C[C@H]1Oc2ncc(-c3ccc(C#N)cc3)cc2C(=O)N([C@@H](C)CO)C[C@@H]1C	nt	nt	nt	nt	i	nt
CCOc1cnc(-c2ccc(OC)cc2)o1	i	i	nt	i	nt	91.6
CCCn1nnc(NC(=S)NC(=O)c2ccc(-c3ccc(Br)cc3)o2)n1	i	i	i	i	i	nt
SMILES	N-glyco inh	PvdQ acylase	Wnt act	Vif imaging	esBAF inh	MITF act
CCOC(=O)c1cc2cc3ccccc3cc2[nH]1	i	i	40.2	i	i	nt
CCCC#Cc1ccc2c(c1)[C@@H]1[C@@H](CCN1S(=O)(=O)c1ccc(C)cc1)[C@@H](CO)N2C	nt	nt	nt	nt	i	nt
Cc1ccc(/C=C/c2nnc(-c3cccc(C)c3)o2)cc1	i	i	i	i	52.8	i
CO[C@@H]1CC[C@H]2CCN(C)C(=O)[C@H](C)N(C)C(=O)c3cc(C#N)ccc3OC[C@H]1O2	nt	nt	nt	nt	i	nt
Cn1c(SCc2c(F)cccc2Cl)nnc1-c1cccs1	i	i	nt	i	65.3	nt
O=C(Cc1ccccc1)Nc1ccc(N2CCCCC2)cc1	i	i	59	i	i	i
O=C(CSc1ccc(-c2cccc([N+](=O)[O-])c2)nn1)N1CCCCC1	i	i	i	i	nt	i
CC1CCCCN1C(=S)NCCc1ccccc1 (stereo not given)	i	i	37	i	i	nt
O=C(N/N=C/c1cccc(F)c1)c1cc(-c2ccco2)nc2ccccc12	i	i	i	nt	79	i
